# Measured values reported in the supplement of paper PMC11732987, “Enantioselective OTUD7B fragment discovery through chemoproteomics screening and high-throughput optimisation” (Communications Chemistry, 2025).
# Unmarked numbers belong to inactive results.
# How the values were obtained:
# Experiment in all cases: log2 ratio of Biotin-Ahx-Ub-VS probe labelling (fragment/DMSO); higher = less target engagement (more negative = stronger competition), active = hit call of the paper (q ≤ 0.05, log2 ratio ≤ -1)
# Details in all cases: compound concentration: 200 uM; treatment time: 3 h
# USP19 = target: T1, USP19 (UniProt O94966)
# T1 sequence (whole entry): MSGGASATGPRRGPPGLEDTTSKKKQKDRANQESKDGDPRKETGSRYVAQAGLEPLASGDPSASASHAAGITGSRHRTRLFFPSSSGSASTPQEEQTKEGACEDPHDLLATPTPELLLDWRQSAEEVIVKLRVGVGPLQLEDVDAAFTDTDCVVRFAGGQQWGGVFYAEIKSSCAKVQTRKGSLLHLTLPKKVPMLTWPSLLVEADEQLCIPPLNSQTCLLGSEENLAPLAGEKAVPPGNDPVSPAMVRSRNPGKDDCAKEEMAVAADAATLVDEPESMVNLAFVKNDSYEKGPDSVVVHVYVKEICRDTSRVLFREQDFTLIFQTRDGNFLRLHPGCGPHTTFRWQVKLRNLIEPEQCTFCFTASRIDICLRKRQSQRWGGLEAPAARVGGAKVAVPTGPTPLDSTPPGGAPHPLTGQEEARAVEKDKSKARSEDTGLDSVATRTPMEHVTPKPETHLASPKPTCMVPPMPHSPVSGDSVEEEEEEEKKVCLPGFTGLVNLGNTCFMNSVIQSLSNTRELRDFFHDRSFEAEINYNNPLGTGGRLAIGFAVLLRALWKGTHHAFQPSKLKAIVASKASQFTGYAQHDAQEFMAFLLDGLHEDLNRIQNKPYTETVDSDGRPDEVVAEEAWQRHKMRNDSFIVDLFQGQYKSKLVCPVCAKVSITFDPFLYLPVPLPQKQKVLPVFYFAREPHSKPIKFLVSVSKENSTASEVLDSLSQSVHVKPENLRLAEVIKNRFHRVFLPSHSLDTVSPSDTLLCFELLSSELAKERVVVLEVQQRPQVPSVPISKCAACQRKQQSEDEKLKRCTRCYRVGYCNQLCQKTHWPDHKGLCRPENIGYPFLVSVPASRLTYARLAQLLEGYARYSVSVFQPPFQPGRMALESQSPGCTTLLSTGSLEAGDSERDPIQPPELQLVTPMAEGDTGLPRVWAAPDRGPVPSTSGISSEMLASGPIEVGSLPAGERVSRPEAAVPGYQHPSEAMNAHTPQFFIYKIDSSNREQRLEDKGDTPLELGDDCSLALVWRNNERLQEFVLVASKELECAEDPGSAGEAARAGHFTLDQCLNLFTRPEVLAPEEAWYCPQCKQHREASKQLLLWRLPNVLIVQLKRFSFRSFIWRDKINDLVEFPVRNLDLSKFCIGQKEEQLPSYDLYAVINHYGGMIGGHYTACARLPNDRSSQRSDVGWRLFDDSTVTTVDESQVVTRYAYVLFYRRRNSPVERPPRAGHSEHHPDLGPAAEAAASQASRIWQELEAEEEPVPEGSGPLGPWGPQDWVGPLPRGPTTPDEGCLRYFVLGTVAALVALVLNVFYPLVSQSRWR
# Summary of the method: (§1)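 The table lists average log2 ratios of fragment over vehicle, from an unpaired t-test on global-median-normalised Spectronaut label-free quantities. Proteins with ≥2 unique peptides were used. Samples were HEK293T lysate (495 µg) treated in triplicate with fragment at 200 µM or vehicle for 3 h, then with Biotin-Ahx-Ub-VS (0.5 µM final) for 1 h, with labelled DUBs NeutrAvidin-enriched and run by diaPASEF LC-MS/MS.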
# USP24 = USP24 (UniProt Q9UPU5)
# Sequence of USP24 (Q9UPU5 whole entry): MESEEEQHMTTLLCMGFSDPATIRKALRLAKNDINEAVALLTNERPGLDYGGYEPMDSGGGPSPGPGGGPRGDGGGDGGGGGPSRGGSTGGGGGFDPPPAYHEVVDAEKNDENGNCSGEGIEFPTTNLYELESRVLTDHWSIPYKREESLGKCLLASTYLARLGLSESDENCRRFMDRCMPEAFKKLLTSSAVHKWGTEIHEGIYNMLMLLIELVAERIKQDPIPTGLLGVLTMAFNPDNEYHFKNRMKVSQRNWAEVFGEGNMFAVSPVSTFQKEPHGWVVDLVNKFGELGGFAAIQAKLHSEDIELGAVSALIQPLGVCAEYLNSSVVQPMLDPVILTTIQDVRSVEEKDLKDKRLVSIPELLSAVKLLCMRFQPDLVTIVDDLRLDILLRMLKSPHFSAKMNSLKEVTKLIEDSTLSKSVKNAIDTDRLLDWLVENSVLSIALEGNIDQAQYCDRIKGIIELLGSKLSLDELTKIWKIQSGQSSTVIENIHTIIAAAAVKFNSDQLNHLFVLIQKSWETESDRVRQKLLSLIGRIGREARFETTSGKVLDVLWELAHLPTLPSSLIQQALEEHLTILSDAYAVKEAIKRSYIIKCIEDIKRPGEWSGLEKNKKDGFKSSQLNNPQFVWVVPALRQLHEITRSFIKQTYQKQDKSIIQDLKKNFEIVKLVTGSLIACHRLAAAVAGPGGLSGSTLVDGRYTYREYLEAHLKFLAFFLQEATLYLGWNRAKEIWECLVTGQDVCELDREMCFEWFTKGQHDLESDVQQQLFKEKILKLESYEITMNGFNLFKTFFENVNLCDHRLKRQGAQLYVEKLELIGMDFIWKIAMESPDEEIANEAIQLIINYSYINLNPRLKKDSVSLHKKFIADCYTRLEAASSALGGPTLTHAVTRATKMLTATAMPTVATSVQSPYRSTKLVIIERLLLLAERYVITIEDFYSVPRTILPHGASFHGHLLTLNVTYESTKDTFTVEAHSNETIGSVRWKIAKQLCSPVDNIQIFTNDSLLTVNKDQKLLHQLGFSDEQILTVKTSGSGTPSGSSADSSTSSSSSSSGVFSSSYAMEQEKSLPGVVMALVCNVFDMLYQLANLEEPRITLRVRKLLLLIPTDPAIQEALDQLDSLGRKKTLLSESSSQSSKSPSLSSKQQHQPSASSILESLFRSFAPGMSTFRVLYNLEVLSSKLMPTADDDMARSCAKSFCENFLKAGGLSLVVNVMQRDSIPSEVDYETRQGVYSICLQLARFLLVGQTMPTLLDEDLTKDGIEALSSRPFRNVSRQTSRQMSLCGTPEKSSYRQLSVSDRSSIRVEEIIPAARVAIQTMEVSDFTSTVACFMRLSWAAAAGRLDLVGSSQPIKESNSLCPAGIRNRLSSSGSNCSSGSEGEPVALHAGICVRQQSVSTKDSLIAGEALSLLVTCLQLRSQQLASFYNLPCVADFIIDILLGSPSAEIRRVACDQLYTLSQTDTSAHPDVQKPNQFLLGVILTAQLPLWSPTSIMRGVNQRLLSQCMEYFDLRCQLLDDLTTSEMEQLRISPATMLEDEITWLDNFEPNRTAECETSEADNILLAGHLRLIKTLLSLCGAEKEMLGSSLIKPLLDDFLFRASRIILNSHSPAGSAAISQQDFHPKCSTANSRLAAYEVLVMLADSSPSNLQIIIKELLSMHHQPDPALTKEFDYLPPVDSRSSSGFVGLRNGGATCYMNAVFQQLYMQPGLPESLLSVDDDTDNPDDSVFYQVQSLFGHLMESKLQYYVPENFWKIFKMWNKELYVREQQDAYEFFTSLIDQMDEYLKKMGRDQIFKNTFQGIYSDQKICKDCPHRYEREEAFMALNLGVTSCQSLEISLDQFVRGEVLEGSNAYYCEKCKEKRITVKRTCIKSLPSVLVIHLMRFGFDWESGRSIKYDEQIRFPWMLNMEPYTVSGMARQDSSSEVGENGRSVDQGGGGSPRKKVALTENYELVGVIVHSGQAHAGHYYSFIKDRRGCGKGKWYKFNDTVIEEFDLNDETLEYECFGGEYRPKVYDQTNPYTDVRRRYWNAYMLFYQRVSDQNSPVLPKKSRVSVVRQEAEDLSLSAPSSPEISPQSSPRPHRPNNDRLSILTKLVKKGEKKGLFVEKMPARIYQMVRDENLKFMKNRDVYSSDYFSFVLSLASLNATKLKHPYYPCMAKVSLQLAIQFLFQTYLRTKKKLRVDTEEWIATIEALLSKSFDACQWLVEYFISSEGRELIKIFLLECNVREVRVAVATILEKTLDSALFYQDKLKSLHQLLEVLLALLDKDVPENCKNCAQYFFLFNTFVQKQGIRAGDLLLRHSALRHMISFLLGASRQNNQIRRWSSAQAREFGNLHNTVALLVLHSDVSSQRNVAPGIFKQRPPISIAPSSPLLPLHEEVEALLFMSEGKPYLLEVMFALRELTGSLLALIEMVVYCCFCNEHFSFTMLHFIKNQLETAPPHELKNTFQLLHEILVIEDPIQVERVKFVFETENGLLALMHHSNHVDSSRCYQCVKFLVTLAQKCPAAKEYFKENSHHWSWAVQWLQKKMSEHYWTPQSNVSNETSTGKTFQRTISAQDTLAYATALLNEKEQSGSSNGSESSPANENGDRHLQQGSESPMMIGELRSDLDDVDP
# Summary of the method: as §1
# USP25 = target: T2, USP25 (UniProt Q9UHP3)
# T2 sequence (whole entry): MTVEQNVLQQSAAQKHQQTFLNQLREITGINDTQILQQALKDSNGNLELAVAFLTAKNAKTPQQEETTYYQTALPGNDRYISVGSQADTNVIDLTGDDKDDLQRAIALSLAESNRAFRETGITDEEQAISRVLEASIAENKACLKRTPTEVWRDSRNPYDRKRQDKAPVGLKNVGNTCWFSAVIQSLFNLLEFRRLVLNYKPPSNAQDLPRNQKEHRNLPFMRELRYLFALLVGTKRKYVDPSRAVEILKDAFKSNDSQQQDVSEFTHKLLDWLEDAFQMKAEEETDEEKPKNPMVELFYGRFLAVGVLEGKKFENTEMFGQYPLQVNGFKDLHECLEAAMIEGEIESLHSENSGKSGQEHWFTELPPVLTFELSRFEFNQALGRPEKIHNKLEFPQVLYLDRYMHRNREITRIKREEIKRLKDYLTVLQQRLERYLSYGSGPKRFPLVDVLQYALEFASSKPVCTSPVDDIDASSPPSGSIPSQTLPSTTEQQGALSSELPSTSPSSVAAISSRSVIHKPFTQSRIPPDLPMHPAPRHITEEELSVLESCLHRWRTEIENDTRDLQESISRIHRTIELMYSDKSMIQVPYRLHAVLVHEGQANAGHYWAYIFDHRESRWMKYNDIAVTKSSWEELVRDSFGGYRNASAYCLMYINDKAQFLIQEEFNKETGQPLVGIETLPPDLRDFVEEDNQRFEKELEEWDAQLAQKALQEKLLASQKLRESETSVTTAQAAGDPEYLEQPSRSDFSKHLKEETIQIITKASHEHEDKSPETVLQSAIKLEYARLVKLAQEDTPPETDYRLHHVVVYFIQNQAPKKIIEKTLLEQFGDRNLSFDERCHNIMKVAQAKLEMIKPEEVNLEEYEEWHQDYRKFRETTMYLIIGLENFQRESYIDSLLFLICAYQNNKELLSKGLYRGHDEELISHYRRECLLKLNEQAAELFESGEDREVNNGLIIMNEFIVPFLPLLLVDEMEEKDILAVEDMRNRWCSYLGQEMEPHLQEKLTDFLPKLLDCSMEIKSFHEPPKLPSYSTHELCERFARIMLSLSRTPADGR
# Summary of the method: as §1
# USP28 = target: T3, USP28 (UniProt Q96RU2)
# T3 sequence (whole entry): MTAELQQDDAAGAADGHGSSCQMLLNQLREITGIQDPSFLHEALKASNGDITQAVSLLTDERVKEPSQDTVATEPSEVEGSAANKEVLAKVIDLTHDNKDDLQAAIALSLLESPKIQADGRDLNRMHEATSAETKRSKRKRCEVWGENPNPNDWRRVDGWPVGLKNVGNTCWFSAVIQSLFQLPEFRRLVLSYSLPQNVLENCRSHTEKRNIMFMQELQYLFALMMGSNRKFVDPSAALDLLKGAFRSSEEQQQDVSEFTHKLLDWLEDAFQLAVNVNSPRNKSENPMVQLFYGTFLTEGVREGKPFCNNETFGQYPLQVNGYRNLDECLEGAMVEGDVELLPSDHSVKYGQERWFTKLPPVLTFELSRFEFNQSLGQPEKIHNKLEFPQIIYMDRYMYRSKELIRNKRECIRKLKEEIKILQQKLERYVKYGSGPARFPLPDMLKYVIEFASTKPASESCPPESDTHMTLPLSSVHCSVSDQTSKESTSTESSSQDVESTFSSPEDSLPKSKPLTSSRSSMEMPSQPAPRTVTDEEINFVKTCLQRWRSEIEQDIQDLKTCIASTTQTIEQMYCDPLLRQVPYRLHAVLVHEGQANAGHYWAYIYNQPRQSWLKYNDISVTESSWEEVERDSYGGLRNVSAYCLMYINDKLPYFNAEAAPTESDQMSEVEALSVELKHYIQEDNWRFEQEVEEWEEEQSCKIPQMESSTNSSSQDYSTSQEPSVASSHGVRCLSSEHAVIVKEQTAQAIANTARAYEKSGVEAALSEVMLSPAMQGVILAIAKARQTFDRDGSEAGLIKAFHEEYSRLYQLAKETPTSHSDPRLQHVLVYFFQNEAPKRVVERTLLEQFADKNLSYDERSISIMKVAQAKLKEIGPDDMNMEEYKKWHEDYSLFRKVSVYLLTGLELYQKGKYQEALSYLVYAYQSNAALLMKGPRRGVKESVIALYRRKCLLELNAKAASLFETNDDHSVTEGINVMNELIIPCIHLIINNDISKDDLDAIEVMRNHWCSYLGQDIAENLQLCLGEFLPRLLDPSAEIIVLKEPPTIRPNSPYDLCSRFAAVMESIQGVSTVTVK
# Summary of the method: as §1
compound,measurement,setting,value
COc1cc(Cl)c(C)cc1NC(=O)CCl,log2 ratio of Biotin-Ahx-Ub-VS probe labelling,USP19,-0.357
same,log2 ratio of Biotin-Ahx-Ub-VS probe labelling,USP24,-1.3 (active)
same,log2 ratio of Biotin-Ahx-Ub-VS probe labelling,USP25,-0.839
same,log2 ratio of Biotin-Ahx-Ub-VS probe labelling,USP28,-0.742
